This experiment deals with Lefty1. Briefly: Lefty1 protein binding to printed compounds – biochemical, small-molecule microarray, 635/667 nm fluorescence, primary screen (AID 1139). The conditions noted are these: fluorescence 635/667, higher = more signal.
Regarding `[N-]=[N+]=NCc1ccccc1[C@H]1OC(c2ccc(OCCCO)cc2)=N[C@@]1(CCS(=O)(=O)c1ccccc1)C(=O)NCc1ccccc1`, the composite z-score was 0.189. Compound `COc1ccc([Si](C)(C)[C@H]2[C@H](CCO)O[C@@]3(C(=O)N(Cc4ccc(N5C(=O)c6ccccc6Oc6ccccc65)cc4)c4ccccc43)[C@@H]2C)cc1` gave a composite z-score of -0.865. For `O=C(NCC(O)CO)[C@@]1(CCS(=O)(=O)c2ccccc2)COC(c2ccc(OCCCO)cc2)=N1` (some centres undefined) the value was -0.682. For `C=CCC(OC(C)=O)[C@@H]1[C@@H](N(Cc2cccc3ccccc23)C(=O)Cc2ccc(F)cc2)c2cc(OCCCO)ccc2N1C(=O)c1ccc(-c2ccccc2)cc1` (some centres undefined) the value was -0.62; for `C=CCNC(=O)[C@@H]1[C@H]2C(=O)O[C@H](c3ccccc3)[C@H](c3ccccc3)N2[C@H](c2ccc(O)cc2)[C@@]12C(=O)N(C(=O)OCCOC)c1ccc(C#CCCO)cc12`, 0.531.

Turning to `C=CCNC(=O)[C@@H]1[C@H]2C(=O)O[C@H](c3ccccc3)[C@H](c3ccccc3)N2[C@H](c2ccc(OCCO)cc2)[C@@]12C(=O)N(C(=O)OCCOC)c1ccc(C#CCCO)cc12`, the composite z-score stood at 1.1.

`C=CCOC(=O)[C@H]1[C@@H]2C(=O)O[C@@H](c3ccccc3)[C@@H](c3ccccc3)N2[C@@H](c2ccc(OCCOC(=O)[C@H]3C[C@H]4C(=O)N[C@@H](CCCCNC(C)=O)C(=O)N4[C@H]3c3cccc(OCCO)c3)cc2)[C@]12C(=O)Nc1ccc(I)cc12` displayed a composite z-score of 1.55. Regarding `COCCOC(=O)N1C(=O)[C@@]2(c3cc(C#CC4=CCCCC4)ccc31)[C@H](c1ccc(O)cc1)N1[C@H](c3ccccc3)[C@H](c3ccccc3)OC(=O)[C@H]1[C@@H]2C(=O)NC[C@H](O)c1ccccc1`, the composite z-score was found to be 0.858. For `CN1C(=O)C2C=CC(C(O)c3ccc(I)cc3)N(Nc3ccccc3)C2C1=O` (centres undefined) the value was 0.465.

Values taken from PubChem BioAssay.
